Several values for one entry are separate records, joined by “and”; a condition that tells them apart may be missing. Equal values may be shown once. Results filed as inconclusive are left out. Where a call stands in place of a potency, no number is given. Activity calls are given as the source filed them. Calls come from the whole dose curve; as a rule, active = well fitted inhibition curve with a large enough effect in the repeat runs; inconclusive = weak or mixed curves, or effect the other way; inactive = no such curve, though single readings can be large or run the other way.
Potency is the fitted concentration of half-maximal effect.

This assay deals with Nuclear receptor ROR-gamma (Homo sapiens) (UniProt P51449). As to the kind of experiment: qHTS assay to identify small molecule antagonists of the retinoid-related orphan receptor gamma (ROR-gamma) signaling pathway (AID 1159521; note: nearly all actives have a fitted effect of over 50% in size; for activity change, negative = inhibition: top concentration of the series differs between compounds). The note with it: Tet-on RORgamma CHO cells, RORE-luciferase, 16 h; series mostly up to 92.4 µM. From the text: U.S. Tox21 Program National Center for Advancing Translational Sciences [NCATS] NIH Chemical Genomics Center [NCGC] U.S. Environmental Protection Agency [EPA] National Institutes of Environmental Health Sciences [NIEHS] National Toxicology Program [NTP] U.S. Food and Drug Administration [FDA] Tox21 Assay Overview: Nuclear steroid hormone receptors are involved in many biological processes including inflammatory responses, cell proliferation, and apoptosis. Environmental factors or compounds disrupting these nuclear receptor pathways and gene expression may promote susceptibility to immunotoxicants and autoimmune diseases. One important group of these expression factors are the retinoid-related orphan receptors. To assess compounds that may interfere with the retinoid-related orphan receptor gamma (ROR-gamma) transcription factor, a cell-based luciferase assay was used. The CHO cell-based assay utilizes a TET-inducible ROR expression factor and ROR response element-LUC reporter gene. Reporter gene activity was induced using Doxycycline Hyclate and measured after 16 hr incubation. Tet-on ROR gamma CHO cells were used to screen against the Tox21 10K compound library for ROR gamma antagonists by quantification of decreased reporter gene activity in terms of decreased luminescence.
Tox21 Assay Protocol Summary: Tet-on ROR gamma CHO cells were dispensed at 1,000 cells in 4 uL of culture medium per well into white wall/solid bottom 1536-well plates using a Multidrop Combi (Thermo Scientific, Waltham, MA) dispenser. Following incubation at 37 C and 5% CO2 for 4 hr, 23 nL of compounds dissolved in DMSO, positive controls or DMSO only were transferred by a Pintool station (Kalypsys, San Diego, CA) and after 2 hr incubation at 37 C, one ul of 1 uM (final concentration) of Doxycycline Hyclate was added to all the wells by using a Flying Reagent Dispenser (FRD) (Aurora Discovery, San Diego, CA). After 16 hr incubation at 37 C and 5% CO2, 5 uL of ONE-Glo reagent (Promega Corporation, Madison, WI) was added to each assay plate using FRD. After 30 min incubation at room temperature, luminescence was quantified on a ViewLux plate reader (Perkin Elmer, Waltham, MA).
For orientation: In qHTS, concentration-response curves come from the screen itself.
Take `CCCCCCCCCCCCCCCl`: the Potency entry is “inactive”.
With `CC(Oc1cccc(Cl)c1)C(=O)O` (stereo not given), the Potency entry was “inactive”.
As to `N#CC(C#N)=Cc1ccc(O)c(O)c1`, the Potency result is “inactive”.
Consider `COc1cc(CC#N)cc(OC)c1OC`, for which the Potency entry is “inactive”.
As to `O=C(N/N=C/c1ccc([N+](=O)[O-])o1)c1cc([N+](=O)[O-])cc([N+](=O)[O-])c1O`, the Potency entry is “inactive”.
Take `Cc1nnc(-c2ccccc2)c(=O)n1N`: the Potency result was “inactive”.
Same read-out and setting: then `N#CC(C#N)=C(C#N)C#N`, with “inactive”.
On to `CCCCCCCCCCCCN=C(N)N`, for which the activity change, negative = inhibition was -12% [at 3.27 µM] (inactive).
Consider `CCCCCCCCP(=O)(O)O`, for which the Potency entry was “inactive”.
In the case of `CN(C)c1ccc(N=O)cc1`, the Potency was 4.34 µM (active) and 9.69 µM (active).
On to `Clc1ccc(Cl)c(Cl)c1`, for which the Potency result was “inactive”.
As to `CC(=O)NNc1ccccc1`, the Potency entry was “inactive”.
The same measure, in the same setting: the same measure for `COc1ccccc1N1CCNCC1`: “inactive”; for `CCCC1CCCCN1` (stereo not given): “inactive”; for `CN1CC[C@]23c4c5ccc(O)c4O[C@H]2[C@@H](O)C=C[C@H]3[C@H]1C5`: “inactive”.
Take `CC(C)(C)c1ccc(CCOc2ncnc3ccccc23)cc1`: the Potency entry was “inactive”.
Regarding `Nc1ccccc1C(=O)OCCc1ccccc1`, the Potency entry is “inactive”.
Same read-out and setting: the same measure for `C=C(Cl)Cl`: “inactive”; for `C=CCOC(=O)C(C)(C)OC(=O)c1cc(-n2c(=O)cc(C(F)(F)F)n(C)c2=O)ccc1Cl`: “inactive”.
Turning to `C[N+](C)(C)CCOC(=O)C(O)(c1ccccc1)c1ccccc1`, the Potency result was “inactive”.
Still for that read-out and setting: the same measure for `CCOC(=O)NC(O)C(Cl)(Cl)Cl` (stereo not given): “inactive”; for `CCC(C)(C)O`: “inactive”; for `NP(N)(=O)NC(=O)c1ccc(F)cc1`: “inactive”.
In the case of `O=C(O)COc1cc(Cl)c(Cl)cc1Cl`, the Potency result is “inactive”.
Consider `CCOP(=S)(S)OCC`, for which the Potency result is “inactive”.
As for `C=CCc1ccc(OC(=O)Cc2ccccc2)c(OC)c1`, the Potency entry is “inactive”.
In the case of `Cc1nc(N(C)C)nc(OC(=O)N(C)C)c1C`, the Potency result is “inactive”.
On the same count and under the same terms, then `CCCCC1C(=O)NC(=O)N(C2CCCCC2)C1=O` (stereo not given), with “inactive”.
Turning to `O=C([O-])c1ccccn1.O=C([O-])c1ccccn1.O=C([O-])c1ccccn1.[Cr+3]`, the Potency entry is “inactive”.
The same measure, in the same setting: then `O=C(O)C(Cl)(Cl)Br`, with “inactive”.
`CCCCCCCCCCCCN(C)C`: the Potency result was “inactive”.
Regarding `Clc1ccc2ccccc2c1`, the Potency entry was “inactive”.
As for `CC(O)CN1CCN(CC(=O)[O-])CCN(CC(=O)[O-])CCN(CC(=O)[O-])CC1.[Gd+3]` (stereo not given), the Potency result is “inactive”.
For `c1ccc2sc(SNC3CCCCC3)nc2c1`, the Potency result is “inactive”.
As for `CC(C)(C)N(NC(=O)c1ccc(Cl)cc1)C(=O)c1ccccc1`, the Potency result is “inactive”.
Turning to `CNC(=O)Oc1cccc(N=CN(C)C)c1`, the Potency result is “inactive”.
On the same count and under the same terms, then `O=C(O)C(O)C(O)C(=O)O` (stereo not given), with “inactive”.
For the molecule `CCCC[P+](CC)(CCCC)CCCC` (tested in a mixture with another compound), the Potency entry is “inactive”.
Turning to `C[C@H](N)[C@H](O)c1ccc(O)c(O)c1`, the Potency result was “inactive”.
As for `CCCCOC(=O)CCC(=O)OCCCC`, the Potency entry is “inactive”.

The record behind these values is PubChem BioAssay (Tox21).
